Laboratory results: the supplement of paper PMC9262897, “Low-cost anti-mycobacterial drug discovery using engineered E. coli” (Nature Communications, 2022)
Counter-ions that a name gives are not always drawn. ± gives the standard deviation of the averaged measurements.

Assays:
Experiment in all cases: growth (OD600 after 10 h); higher = more growth (less inhibition)
[1] = test system: E. coli TESEC Alr+ wild-type control; details: compound 0.1 mM; raw OD600 reference: median of DMSO wells 0.241, cell-free background 0.041
Experimental: (§1)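 TESEC Mtb Alr E. coli, or the Alr+ wild-type control, in 384-well plates with Prestwick library compounds at 0.1 mM and 1% DMSO, across arabinose induction levels of 1E3 to 1E7 nM. Growth is read as OD600 after 10 h at 37 °C in triplicate biological replicates.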

E. coli TESEC Mtb Alr [2] = details: compound 0.1 mM
Experimental: as §1

E. coli TESEC Mtb Asd = details: compound 0.1 mM
Experimental: (§2)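 TESEC E. coli strains in which the native enzyme is deleted and replaced by arabinose-inducible Mtb Asd, DapB, CysH or TrpD, each grown in its selective medium. Strains were screened against the Prestwick library at 0.1 mM and 1% DMSO in 384-well format at low and high arabinose induction. Growth is read as OD600 after 10 h in triplicate.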

E. coli TESEC Mtb DapB = details: compound 0.1 mM
Experimental: as §2

[3] = test system: E. coli TESEC Alr+ wild-type control; details: compound 0.1 mM; raw OD600 reference: median of DMSO wells 0.49, cell-free background 0.052
Experimental: (§3)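 TESEC Mtb Alr E. coli (ΔaraC ΔtolC ΔentC Δalr ΔdadX, arabinose-inducible Mtb Alr) or the Alr+ wild-type control strain, grown in defined M9-fructose medium without D-alanine in 96-well plates with Prestwick library compounds at 0.1 mM and 1% DMSO. Low Alr induction is 0.1 µM arabinose and high induction is 10 mM arabinose.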

E. coli TESEC Mtb Alr [4] = details: compound 0.1 mM; remark: listed apart in the source
Experimental: as §3

[5] = arabinose 1000 nM, raw OD600 reference: median of DMSO wells 0.294, cell-free background 0.041
[6] = arabinose 10000 nM, raw OD600 reference: median of DMSO wells 0.264, cell-free background 0.041
[7] = arabinose 100000 nM, raw OD600 reference: median of DMSO wells 0.201, cell-free background 0.041
[8] = arabinose 1000000 nM, raw OD600 reference: median of DMSO wells 0.193, cell-free background 0.041
[9] = arabinose 10000000 nM, raw OD600 reference: median of DMSO wells 0.146, cell-free background 0.041
[10] = arabinose induction (level): High, raw OD600 reference: median of DMSO wells 0.331, cell-free background 0.041
[11] = arabinose induction (level): Low, raw OD600 reference: median of DMSO wells 0.417, cell-free background 0.041
[12] = arabinose induction (level): High, raw OD600 reference: median of DMSO wells […], cell-free background 0.041
[13] = arabinose induction (level): Low, raw OD600 reference: median of DMSO wells 0.227, cell-free background 0.041
[14] = arabinose 100 nM, raw OD600 reference: median of DMSO wells 0.413, cell-free background 0.052
[15] = arabinose 10000000 nM, raw OD600 reference: median of DMSO wells […], cell-free background 0.052

Row | SMILES | growth [1] | growth (E. coli TESEC Mtb Alr [2]; [5]) | growth (E. coli TESEC Mtb Alr [2]; [6]) | growth (E. coli TESEC Mtb Alr [2]; [7]) | growth (E. coli TESEC Mtb Alr [2]; [8]) | growth (E. coli TESEC Mtb Alr [2]; [9]) | growth (E. coli TESEC Mtb Asd; [10]) | growth (E. coli TESEC Mtb Asd; [11]) | growth (E. coli TESEC Mtb DapB; [12]) | growth (E. coli TESEC Mtb DapB; [13]) | growth [3] | growth (E. coli TESEC Mtb Alr [4]; [14]) | growth (E. coli TESEC Mtb Alr [4]; [15])
1 | CN(Cc1cnc2nc(N)nc(N)c2n1)c1ccc(C(=O)N[C@@H](CCC(=O)O)C(=O)O)cc1 (racemic) [Amethopterin (R,S)] | 0.213 ± 0.01 | 0.273 ± 0.0079 | 0.224 ± 0.011 | 0.206 ± 0.049 | 0.14 ± 0.0075 | 0.144 ± 0.0042 | 0.213 ± 0.024 | 0.368 ± 0.029 | 0.192 ± 0.033 | 0.204 ± 0.022 | 0.0999 ± 0.0032 | 0.244 ± 0.13 | 0.125 ± 0.0053
2 | CN(C)CCCN1c2ccccc2Sc2ccccc21 [Promazine hydrochloride] | 0.189 ± 0.0053 | 0.227 ± 0.011 | 0.2724 ± 0.002 | 0.192 ± 0.01 | 0.129 ± 0.0026 | 0.158 ± 0.004 | 0.187 ± 0.03 | 0.261 ± 0.023 | 0.195 ± 0.017 | 0.254 ± 0.033 | 0.523 ± 0.031 | 0.415 ± 0.0068 | 0.273 ± 0.0038
3 | CC(c1cc2ccccc2s1)N(O)C(N)=O (stereo unspecified) [Zileuton] | 0.229 ± 0.004 | 0.295 ± 0.021 | 0.254 ± 0.011 | 0.223 ± 0.018 | 0.183 ± 0.0054 | 0.151 ± 0.0028 | 0.338 ± 0.022 | 0.352 ± 0.012 | 0.216 ± 0.029 | 0.216 ± 0.017 | 0.457 ± 0.011 | 0.403 ± 0.0065 | 0.3407 ± 0.00091
4 | O=C(c1ccccc1)c1ccc2n1CCC2C(=O)O (stereo unspecified) [Ketorolac tromethamine] | 0.222 ± 0.0085 | 0.262 ± 0.015 | 0.253 ± 0.013 | 0.181 ± 0.01 | 0.195 ± 0.0049 | 0.137 ± 0.0035 | 0.381 ± 0.035 | 0.331 ± 0.036 | 0.194 ± 0.02 | 0.216 ± 0.049 | 0.531 ± 0.076 | 0.384 ± 0.016 | 0.326 ± 0.0097
5 | N=C(N)N1CCc2ccccc2C1 [Debrisoquin sulfate] | 0.237 ± 0.0047 | 0.288 ± 0.013 | 0.254 ± 0.0074 | 0.222 ± 0.036 | 0.174 ± 0.0076 | 0.147 ± 0.0083 | 0.373 ± 0.058 | 0.373 ± 0.027 | 0.209 ± 0.022 | 0.22 ± 0.039 | 0.567 ± 0.039 | 0.406 ± 0.01 | 0.334 ± 0.013
6 | COC1=C(OC)C(=O)C(CCCCCCCCCCO)=C(C)C1=O [Idebenone] | 0.0426 ± 0.0005 | 0.0428 ± 0.0023 | 0.0413 ± 0.00026 | 0.0466 ± 0.0041 | 0.04233 ± 0.0004 | 0.0482 ± 0.0015 | 0.0516 ± 0.0016 | 0.0501 ± 0.0007 | 0.0884 ± 0.057 | 0.066 ± 0.0091 | 0.0491 ± 0.0001 | 0.139 ± 0.087 | 0.0513 ± 0.001
7 | O=C1c2c(O)ccc(O)c2C(=O)c2c(NCCNCCO)ccc(NCCNCCO)c21 [Mitoxantrone dihydrochloride] | 0.355 ± 0.0023 | 0.3551 ± 0.0031 | 0.3438 ± 0.0024 | 0.3501 ± 0.0014 | 0.3506 ± 0.001 | 0.3496 ± 0.0028 | 0.36 ± 0.0066 | 0.3445 ± 0.0031 | 0.348 ± 0.0055 | 0.348 ± 0.0049 | 0.259 ± 0.051 | 0.231 ± 0.0097 | 0.292 ± 0.025
8 | CN1CCN(CCCN2c3ccccc3Sc3ccc(Cl)cc32)CC1 [Prochlorperazine dimaleate] | 0.04087 ± 0.00015 | 0.041 ± 0.00045 | 0.03943 ± 0.00025 | 0.0418 ± 0.00082 | 0.0404 ± 0.0023 | 0.0433 ± 0.00072 | 0.059 ± 0.0069 | 0.166 ± 0.025 | 0.156 ± 0.021 | 0.139 ± 0.0076 | 0.04753 ± 0.00025 | 0.287 ± 0.21 | 0.0531 ± 0.0013
9 | CCCC(CCC)C(=O)O [Valproic acid] | 0.241 ± 0.0026 | 0.293 ± 0.0086 | 0.2722 ± 0.00032 | 0.22 ± 0.02 | 0.22 ± 0.0036 | 0.137 ± 0.0016 | 0.416 ± 0.018 | 0.404 ± 0.047 | 0.202 ± 0.011 | 0.246 ± 0.0077 | 0.478 ± 0.035 | 0.41 ± 0.01 | 0.358 ± 0.022
10 | Nc1ccn([C@@H]2O[C@H](CO)[C@@H](O)C2(F)F)c(=O)n1 [Gemcitabine] | 0.1523 ± 0.0014 | 0.208 ± 0.012 | 0.193 ± 0.029 | 0.126 ± 0.012 | 0.116 ± 0.0036 | 0.164 ± 0.003 | 0.137 ± 0.0051 | 0.133 ± 0.0042 | 0.157 ± 0.0053 | 0.177 ± 0.035 | 0.51 ± 0.05 | 0.321 ± 0.018 | 0.217 ± 0.0091
11 | Cc1ccc(O)c([C@H](CCN(C(C)C)C(C)C)c2ccccc2)c1 [Tolterodine tartrate] | 0.163 ± 0.0078 | 0.245 ± 0.0098 | 0.283 ± 0.0087 | 0.201 ± 0.0068 | 0.148 ± 0.0076 | 0.191 ± 0.0035 | 0.245 ± 0.032 | 0.38 ± 0.025 | 0.198 ± 0.018 | 0.238 ± 0.036 | 0.55 ± 0.029 | 0.417 ± 0.0075 | 0.3 ± 0.013
12 | COc1ccc2cc([C@H](C)C(=O)O)ccc2c1 [Naproxen] | 0.26 ± 0.0081 | 0.265 ± 0.029 | 0.249 ± 0.014 | 0.187 ± 0.012 | 0.168 ± 0.0019 | 0.132 ± 0.0043 | 0.247 ± 0.028 | 0.426 ± 0.063 | 0.18 ± 0.062 | 0.217 ± 0.027 | 0.5599 ± 0.0025 | 0.42 ± 0.0057 | 0.293 ± 0.019
13 | Nc1ccccc1S(N)(=O)=O [2-Aminobenzenesulfonamide] | 0.239 ± 0.0094 | 0.296 ± 0.019 | 0.255 ± 0.0044 | 0.198 ± 0.0049 | 0.187 ± 0.0032 | 0.137 ± 0.004 | 0.399 ± 0.029 | 0.49 ± 0.028 | 0.2 ± 0.019 | 0.202 ± 0.019 | 0.566 ± 0.029 | 0.416 ± 0.013 | 0.343 ± 0.0096
14 | Cc1c(Cl)cccc1Nc1ncccc1C(=O)O [Clonixin Lysinate] | 0.181 ± 0.0096 | 0.207 ± 0.0063 | 0.155 ± 0.0017 | 0.173 ± 0.0047 | 0.0952 ± 0.0017 | 0.15 ± 0.0047 | 0.19 ± 0.011 | 0.17 ± 0.0079 | 0.175 ± 0.019 | 0.207 ± 0.035 | 0.334 ± 0.0083 | 0.283 ± 0.023 | 0.173 ± 0.026
15 | CCCCCN(C)CCC(O)(P(=O)(O)O)P(=O)(O)O [Ibandronate sodium] | 0.245 ± 0.0075 | 0.287 ± 0.01 | 0.25 ± 0.0058 | 0.196 ± 0.011 | 0.182 ± 0.0036 | 0.131 ± 0.0067 | 0.364 ± 0.022 | 0.448 ± 0.015 | 0.206 ± 0.0027 | 0.232 ± 0.035 | 0.462 ± 0.035 | 0.422 ± 0.01 | 0.358 ± 0.014
16 | Cc1ccc(C(=O)c2ccc(CC(=O)O)n2C)cc1 [Tolmetin sodium salt dihydrate] | 0.234 ± 0.0061 | 0.281 ± 0.014 | 0.253 ± 0.0051 | 0.169 ± 0.011 | 0.184 ± 0.0077 | 0.1348 ± 0.00087 | 0.432 ± 0.032 | 0.3668 ± 0.0019 | 0.197 ± 0.024 | 0.223 ± 0.028 | 0.518 ± 0.05 | 0.387 ± 0.018 | 0.337 ± 0.0088
17 | CCCc1ncc(C[n+]2ccccc2C)c(N)n1 [Amprolium hydrochloride] | 0.245 ± 0.0098 | 0.284 ± 0.029 | 0.2572 ± 0.0021 | 0.207 ± 0.027 | 0.18 ± 0.0063 | 0.142 ± 0.0046 | 0.359 ± 0.016 | 0.386 ± 0.0088 | 0.187 ± 0.0079 | 0.228 ± 0.05 | 0.497 ± 0.041 | 0.407 ± 0.016 | 0.376 ± 0.028
